PubChem BioAssay (EPA / NIEHS)
Records with an inconclusive call do not appear. Active and inactive are the calls of the source. How the source made its calls, unless noted: active means hit-call score of the fitted dose curve at least 0.9, where 1 is the maximum; inactive means score below 0.9.

What was measured:
[1] = read-out: Interleukin-8 (IL8), CXCL8 (gene 3576); experiment: BSK_3C_IL8: BioMAP Diversity Plus: 3C Assay for Interleukin-8 (IL8) Biomarker Activity (AID 2283020); details: primary human endothelial cells (HUVEC); actives raise or lower the signal
Summary of the method: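 IL-8 was measured by ELISA in HUVEC cultures 24 h after chemical dosing, with gain or loss of signal fitted relative to DMSO. Parallel SRB total-protein staining tracked overt cytotoxicity.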

[2] = read-out: Monokine induced gamma interferon (MIG), CXCL9 (gene 4283); experiment: BSK_3C_MIG: BioMAP Diversity Plus: 3C Assay for Monokine induced gamma interferon (MIG) Biomarker Activity (AID 2283021); details: primary human endothelial cells (HUVEC); actives raise or lower the signal
Summary of the method: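 ELISA measurement of MIG in human umbilical vein endothelial cells 24 h after treatment. Cytotoxicity tracked by SRB staining in parallel cultures; gain or loss of signal fitted relative to DMSO.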

[3] = BSK_3C_SRB: Viability Assessment in the BioMAP Diversity Plus: 3C Assay (AID 2283023); details: primary human endothelial cells (HUVEC);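 further: fitted both ways against DMSO so a hit may be signal rise or drop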
Summary of the method: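 Overt cytotoxicity is gauged in parallel confluent HUVEC cultures by SRB total-protein staining at the time of biomarker measurement, 24 h after dosing. Gain or loss of signal is fitted versus DMSO.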

[4] = read-out: Matrix Metallopeptidase 1 (MMP1), MMP1 (gene 4312); experiment: BSK_BE3C_MMP1: BioMAP Diversity Plus: BE3C Assay for Matrix Metallopeptidase 1 (MMP1) Biomarker Activity (AID 2283024); details: primary human bronchial epithelial cells; actives raise or lower the signal
Summary of the method: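 ELISA measurement of MMP-1 after 24 h compound exposure of primary human bronchial epithelial cells. Changes in either direction fitted relative to DMSO; parallel SRB staining checked overt cytotoxicity.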

[5] = BSK_3C_Vis: BioMAP Diversity Plus: 3C Assay for Morphology Visualization (AID 2283025); details: primary human endothelial cells (HUVEC);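 further: fitted both ways so gain or loss versus DMSO counts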
Summary of the method: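 Light-microscopy visualization of HUVEC cultures at 24 h post-treatment, with DMSO as baseline for bidirectional fitting.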

[6] = read-out: Pselectin, SELP (gene 6403); experiment: BSK_4H_Pselectin: BioMAP Diversity Plus: 4H Assay for Pselectin Biomarker Activity (AID 2283026); details: primary human endothelial cells (HUVEC); actives raise or lower the signal
Summary of the method: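 ELISA of surface P-selectin on HUVEC, 24 h after dosing, with parallel SRB staining (0.1% after 10% TCA fixation, 560 nm) for overt cytotoxicity. Activity fitted in both directions relative to DMSO.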

[7] = BSK_4H_SRB: Viability Assessment in the BioMAP Diversity Plus: 4H Assay (AID 2283027); details: primary human endothelial cells (HUVEC);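 further: cells exposed to compound for 24 h before staining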
Summary of the method: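 Cytotoxicity readout: sulforhodamine B (0.1%) staining of total protein after 10% TCA fixation, measured at 560 nm in human umbilical vein endothelium at 24 h. DMSO set the baseline; fitting was bidirectional.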

[8] = read-out: Thrombomodulin, THBD (gene 7056); experiment: BSK_3C_Thrombomodulin: BioMAP Diversity Plus: 3C Assay for Thrombomodulin Biomarker Activity (AID 2283029); details: primary human endothelial cells (HUVEC); actives raise or lower the signal
Summary of the method: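 ELISA measurement of thrombomodulin on HUVEC surface 24 h after chemical dosing; activity fitted in both directions relative to DMSO vehicle.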

[9] = read-out: Urokinase-type plasminogen activator receptor (uPAR), PLAUR (gene 5329); experiment: BSK_4H_uPAR: BioMAP Diversity Plus: 4H Assay for Urokinase-type plasminogen activator receptor (uPAR) Biomarker Activity (AID 2283030); details: primary human endothelial cells (HUVEC); actives raise or lower the signal
Summary of the method: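 Endpoint derived via bidirectional curve fitting against DMSO baseline; readout was ELISA detection of uPAR on umbilical vein endothelial cells at 24 h post-treatment, with SRB-stained parallel cultures assessing cytotoxicity.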

[10] = read-out: Vascular endothelial growth factor receptor 2 (Homo sapiens) (UniProt P35968); experiment: BSK_4H_VEGFRII: BioMAP Diversity Plus: 4H Assay for Vascular endothelial growth factor receptor 2 (VEGFR2) Biomarker Activity (AID 2283031); details: primary human endothelial cells (HUVEC); actives raise or lower the signal
Summary of the method: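 In this multiplexed HUVEC system, biomarker ELISA was performed after 24 h chemical exposure. Parallel SRB staining (TCA fixation, 560 nm) tracked cytotoxicity; DMSO served as baseline.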

[11] = read-out: Human Leukocyte Antigen - DR isotype (HLADR), HLA-DRA (gene 3122); experiment: BSK_BE3C_HLADR: BioMAP Diversity Plus: BE3C Assay for Human Leukocyte Antigen - DR isotype (HLADR) Biomarker Activity (AID 2283032); details: primary human bronchial epithelial cells; actives raise or lower the signal
Summary of the method: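 Cell-surface HLA-DR ELISA readout at 24 h after dosing in the BE3C primary human lung bronchial epithelial system; gain or loss of signal against DMSO, with parallel sulforhodamine B staining of total protein for overt cytotoxicity.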

[12] = read-out: Vascular cell adhesion molecule 1 (VCAM1), VCAM1 (gene 7412); experiment: BSK_4H_VCAM1: BioMAP Diversity Plus: 4H Assay for Vascular cell adhesion molecule 1 (VCAM1) Biomarker Activity (AID 2283033); details: primary human endothelial cells (HUVEC); actives raise or lower the signal
Summary of the method: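 VCAM-1 ELISA read 24 h after chemical dosing of HUVEC in the BioMAP 4H system, with gain or loss of signal fitted relative to DMSO. Parallel SRB staining (560 nm) checked overt cytotoxicity.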

[13] = read-out: Transforming growth factor beta 1 (TGFb1), TGFB1 (gene 7040); experiment: BSK_BE3C_TGFb1: BioMAP Diversity Plus: BE3C Assay for Transforming growth factor beta 1 (TGFb1) Biomarker Activity (AID 2283036;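 further: TGF-b1 protein level measured by ELISA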); details: primary human bronchial epithelial cells; actives raise or lower the signal
Summary of the method: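 ELISA readout of TGF-b1 from human lung bronchial epithelial primary cells, taken 24 h post-treatment. Gain or loss of signal fitted relative to DMSO baseline, with parallel SRB staining for overt cytotoxicity.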

[14] = read-out: Plasminogen activator inhibitor-1 (PAI1), SERPINE1 (gene 5054); experiment: BSK_BE3C_PAI1: BioMAP Diversity Plus: BE3C Assay for Plasminogen activator inhibitor-1 (PAI1) Biomarker Activity (AID 2283037); details: primary human bronchial epithelial cells; actives raise or lower the signal
Summary of the method: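 PAI-1 was measured by ELISA in human primary bronchial epithelial cultures 24 h after chemical dosing, with cytotoxicity checked by SRB total-protein staining in parallel cultures. Activity was fitted in both directions relative to DMSO.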

[15] = read-out: urokinase plasminogen activator (uPA), PLAU (gene 5328); experiment: BSK_BE3C_uPA: BioMAP Diversity Plus: BE3C Assay for urokinase plasminogen activator (uPA) Biomarker Activity (AID 2283038); details: primary human bronchial epithelial cells; actives raise or lower the signal;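 further: uPA protein level quantified by ELISA in cell cultures; uPA read one day after compound addition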
Summary of the method: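 Using confluent primary human lung bronchial epithelial cultures, we dosed chemicals, waited 24 h, then ran a uPA ELISA, fitting bidirectionally against DMSO.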

[16] = read-out: Urokinase-type plasminogen activator receptor (uPAR), PLAUR (gene 5329); experiment: BSK_BE3C_uPAR: BioMAP Diversity Plus: BE3C Assay for Urokinase-type plasminogen activator receptor (uPAR) Biomarker Activity (AID 2283039); details: primary human bronchial epithelial cells; actives raise or lower the signal;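 further: cells exposed to compound for one day before measurement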
Summary of the method: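 uPAR levels were measured by ELISA after 24 h compound treatment of primary human bronchial epithelial cells, fitted in both directions relative to DMSO. Parallel SRB staining served as the cytotoxicity read-out.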

[17] = target: human Vitamin D Receptor (VDR), VDR (gene 7421) (UniProt P11473); experiment: ATG_VDR_TRANS: Attagene TRANS-FACTORIAL HepG2 Assay for human Vitamin D Receptor (VDR) (AID 2283022; active means hit-call score of the fitted dose curve at least 0.9, where 1 is the maximum)
Summary of the method: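 Multiplexed TRANS reporter in HepG2; 24 h treatment; reporter mRNA by RT-PCR plus capillary electrophoresis; upregulation scored relative to DMSO.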

[18] = BSK_BE3C_SRB: Viability Assessment in the BioMAP Diversity Plus: BE3C Assay (AID 2283028); details: primary human bronchial epithelial cells
Summary of the method: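 SRB total-protein staining (0.1%, after TCA fixation) of chemically dosed human bronchial epithelial primary cells at 24 h; DMSO serves as the negative control for bidirectional curve fitting.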

[19] = read-out: Interferon-gamma inducible Protein 10 (IP10), CXCL10 (gene 3627); experiment: BSK_BE3C_IP10: BioMAP Diversity Plus: BE3C Assay for Interferon-gamma inducible Protein 10 (IP10) Biomarker Activity (AID 2283034); details: primary human bronchial epithelial cells; actives raise or lower the signal
Summary of the method: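 IP-10 quantified by ELISA in human primary bronchial epithelial cell cultures at 24 hours post-dosing. Gain or loss of signal fitted relative to DMSO; parallel SRB staining assessed overt cytotoxicity.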

[20] = read-out: Monokine induced gamma interferon (MIG), CXCL9 (gene 4283); experiment: BSK_BE3C_MIG: BioMAP Diversity Plus: BE3C Assay for Monokine induced gamma interferon (MIG) Biomarker Activity (AID 2283035); details: primary human bronchial epithelial cells; actives raise or lower the signal;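 further: MIG protein measured by ELISA in BE3C cultures after 24 h of dosing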
Summary of the method: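 hu bronchial epithelial 1° cells, 24 h cpd; MIG by ELISA; bidirectional fit, DMSO = baseline.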

Measured: AC50

Chain of human Vitamin D Receptor (VDR), VDR (gene 7421) (P11473 whole entry, looked up): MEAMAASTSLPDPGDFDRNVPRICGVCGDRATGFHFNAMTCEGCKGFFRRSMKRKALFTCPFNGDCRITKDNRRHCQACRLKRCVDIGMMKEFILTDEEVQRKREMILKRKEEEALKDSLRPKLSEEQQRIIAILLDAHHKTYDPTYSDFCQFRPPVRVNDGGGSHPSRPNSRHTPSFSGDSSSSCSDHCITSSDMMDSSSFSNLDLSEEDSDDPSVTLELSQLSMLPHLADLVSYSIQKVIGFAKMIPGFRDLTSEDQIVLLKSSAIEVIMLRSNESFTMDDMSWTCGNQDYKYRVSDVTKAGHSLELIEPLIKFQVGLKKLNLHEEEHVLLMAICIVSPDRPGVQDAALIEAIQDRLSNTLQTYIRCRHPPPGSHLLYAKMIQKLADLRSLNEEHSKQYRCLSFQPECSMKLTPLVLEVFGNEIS

CCOC(=O)C(C)(C)Oc1ccc(Cl)cc1
inactive: [1] | [2] | [3] | [4] | [5] | [6] | [7] | [8] | [9] | [10] | [11] | [12] | [13] | [14] | [15] | [16]

CCCCN(CCCC)CCCC
inactive: [2] | [17] | [3] | [4] | [5] | [6] | [7] | [18] | [8] | [9] | [10] | [11] | [12] | [19] | [13] | [14] | [15] | [16]

OC[C@@H](O)[C@@H](O)[C@H](O)[C@H](O)CO
inactive: [1] | [2] | [3] | [5] | [6] | [7] | [8] | [9] | [10] | [11] | [12] | [19] | [13] | [14] | [15] | [16]

CCNc1cccc(C)c1
inactive: [2] | [17] | [3] | [4] | [5] | [6] | [7] | [8] | [9] | [10] | [11] | [12] | [19] | [20] | [13] | [14] | [15] | [16]

CCCCCCCC=O
inactive: [2] | [17] | [3] | [4] | [5] | [6] | [7] | [8] | [9] | [10] | [11] | [12] | [19] | [20] | [13] | [14] | [15] | [16]

CCCCCCCCCCCC(=O)OC
inactive: [2] | [17] | [3] | [4] | [5] | [6] | [7] | [8] | [9] | [10] | [11] | [12] | [19] | [20] | [13] | [14] | [15] | [16]

CC=Cc1ccc(O)c(OC)c1
inactive: [1] | [2] | [3] | [4] | [5] | [6] | [7] | [8] | [9] | [10] | [11] | [19] | [20] | [13] | [14] | [15] | [16]
active: [12] 7.6 µM
